The values that follow come from PubChem BioAssay (NCI).

A short description of experiment [1]: NCI Yeast Anticancer Drug Screen. Data for the rad50 strain (AID 155).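 Note: 0% = growth of vehicle-only cultures of the same strain.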 The note with it: S. cerevisiae rad50 strain growth inhibition, stronger effect = higher value. In outline: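 A DNA repair-deficient yeast mutant serves as the test organism; compound-induced growth inhibition is calculated against vehicle-treated cells.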
Experiment [2] in a line: NCI Yeast Anticancer Drug Screen. Data for the mec2-1 strain (AID 157). The note with it: S. cerevisiae mec2-1 strain, stronger effect = higher value. In outline: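 Vehicle-treated cultures served as reference for growth inhibition of compound-exposed mec2-1 yeast.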
Experiment [3] is described as follows: NCI Yeast Anticancer Drug Screen. Data for the sgs1 mgt1 strain (AID 161).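 Note: 0% = growth of cultures given vehicle only.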 Particulars: S. cerevisiae sgs1 mgt1 strain, stronger effect = higher value. In outline: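 Test agents were incubated with a DNA-repair-mutant yeast strain. Growth was then read and compared against vehicle-treated controls.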
Experiment [4] is described as follows: NCI Yeast Anticancer Drug Screen. Data for the cln2 rad14 strain (AID 165).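 Note: 0% = growth equal to vehicle treated cultures.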 Particulars: S. cerevisiae cln2 rad14 strain, stronger effect = higher value. In short, it runs like this:
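Each compound was tested on cln2 rad14 yeast. Inhibition of growth was calculated against vehicle-exposed controls.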

The nature of experiment [5]: NCI Yeast Anticancer Drug Screen. Data for the bub3 strain (AID 167). Particulars: S. cerevisiae bub3 mutant strain, stronger effect = higher value. In outline: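 Inhibition values come from growth of compound-treated mutant yeast normalised to vehicle-treated controls.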
Experiment [6] can be described thus: NCI Yeast Anticancer Drug Screen. Data for the mlh1 rad18 strain (AID 175). The note with it: S. cerevisiae mlh1 rad18 strain growth inhibition, stronger effect = higher value. In short, it runs like this: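 Vehicle-treated cultures served as the reference for growth inhibition in a yeast strain carrying DNA damage repair alterations exposed to each compound.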
[7] abbreviates: at 5.0 µM (retest, dose inferred, filed as 0.5).
[8] abbreviates: at 50.0 µM (retest, dose inferred, filed as 5.0).

Where “and” joins values, the source holds several entries; their conditions need not be identical. Identical values can stand only once. This is part of a sample that, as a whole, favours compounds with a hit. Of some 79,000 tested, about 15% had one in any assay. More than one record can exist for a structure, and the calls need not agree. Calls of active or inactive are those of the source. Cut-off read from the data, not from the text of the source: active = growth inhibition above about 70%; inactive = the rest.

Regarding `COc1ccc(C2SC(N)=Nc3c2c(C)nn3C(=O)c2ccc(Cl)cc2)cc1OC` (stereo unspecified), the growth inhibition in experiment [1] (setting [7]) is 6% (inactive); in experiment [1] (setting [8]), 11% (inactive); in experiment [1] (at 50.0 µM), -19.2% (inactive); in experiment [2] (setting [7]), -10% (inactive); in experiment [2] (setting [8]), -1% (inactive); in experiment [2] (at 50.0 µM) it was 14.5% (inactive). Further, the growth inhibition in experiment [3] (setting [7]) was -7% (inactive); in experiment [3] (setting [8]) it was 0% (inactive); in experiment [3] (at 50.0 µM) it was 3.85% (inactive); in experiment [4] (setting [7]) it was -21% (inactive); in experiment [4] (setting [8]) it was 1% (inactive); in experiment [4] (at 50.0 µM), 64.5% (inactive). The growth inhibition is -18% (inactive) in experiment [5] (setting [7]); 15% (inactive) in experiment [5] (setting [8]); 16.1% (inactive) in experiment [5] (at 50.0 µM); -8% (inactive) in experiment [6] (setting [7]); -15% (inactive) in experiment [6] (setting [8]); -26.6% (inactive) in experiment [6] (at 50.0 µM).

Turning to `O=C(O)C#CC(=O)O`, the growth inhibition in experiment [1] (setting [7]) was 22% (inactive); in experiment [1] (setting [8]) it was 76% (active); in experiment [1] (at 50.0 µM), 76.2% (active) and 1.25% (inactive); in experiment [2] (setting [7]) it was 20% (inactive); in experiment [2] (setting [8]) it was 20% (inactive); in experiment [2] (at 50.0 µM), 85.7% (active) and -6.9% (inactive). The growth inhibition was 28% (inactive) in experiment [3] (setting [7]); 63% (inactive) in experiment [3] (setting [8]); 76.2% (active) and 12.3% (inactive) in experiment [3] (at 50.0 µM); 31% (inactive) in experiment [4] (setting [7]); 30% (inactive) in experiment [4] (setting [8]); 17.6% (inactive) and 1.65% (inactive) in experiment [4] (at 50.0 µM). Moreover, the growth inhibition in experiment [5] (setting [7]) is 26% (inactive); in experiment [5] (setting [8]) it was 38% (inactive); in experiment [5] (at 50.0 µM), 60% (inactive) and -7.7% (inactive); in experiment [6] (setting [7]), 35% (inactive); in experiment [6] (setting [8]) it was 60% (inactive); in experiment [6] (at 50.0 µM) it was 75.5% (active) and 15.1% (inactive).

On to `O=c1cc[nH]c2ccccc12`, for which the growth inhibition is 34% (inactive) in experiment [1] (setting [7]); 81% (active) in experiment [1] (setting [8]); 13.5% (inactive) and 0% (inactive) in experiment [1] (at 50.0 µM); 24% (inactive) in experiment [2] (setting [7]); 63% (inactive) in experiment [2] (setting [8]); 1.25% (inactive) and -3.85% (inactive) in experiment [2] (at 50.0 µM). Further, the growth inhibition in experiment [3] (setting [7]) was 16% (inactive); in experiment [3] (setting [8]), 64% (inactive); in experiment [3] (at 50.0 µM) it was -6.85% (inactive) and 7.5% (inactive); in experiment [4] (setting [7]) it was 6% (inactive); in experiment [4] (setting [8]), 48% (inactive); in experiment [4] (at 50.0 µM), 7.35% (inactive) and -24.1% (inactive). The growth inhibition in experiment [5] (setting [7]) is 71% (active); in experiment [5] (setting [8]), 98% (active); in experiment [5] (at 50.0 µM) it was -1.2% (inactive) and -1.85% (inactive); in experiment [6] (setting [7]) it was 50% (inactive); in experiment [6] (setting [8]), 88% (active); in experiment [6] (at 50.0 µM), 0.7% (inactive) and 0.35% (inactive).

On to `c1cc2c3c(cccc3c1)-c1cnccc1-2`, for which the growth inhibition in experiment [1] (setting [7]) was 31% (inactive); in experiment [1] (setting [8]), 54% (inactive); in experiment [1] (at 50.0 µM) it was 91.1% (active); in experiment [2] (setting [7]), 36% (inactive); in experiment [2] (setting [8]), 84% (active); in experiment [2] (at 50.0 µM) it was 92.7% (active). Moreover, the growth inhibition in experiment [3] (setting [7]) is -6% (inactive); in experiment [3] (setting [8]), 97% (active); in experiment [3] (at 50.0 µM), 92.9% (active); in experiment [4] (setting [7]), 48% (inactive); in experiment [4] (setting [8]) it was 97% (active); in experiment [4] (at 50.0 µM), 90.8% (active). In addition, the growth inhibition in experiment [5] (setting [7]) is 16% (inactive); in experiment [5] (setting [8]), 98% (active); in experiment [5] (at 50.0 µM) it was 92.3% (active); in experiment [6] (setting [7]) it was 35% (inactive); in experiment [6] (setting [8]) it was 73% (active); in experiment [6] (at 50.0 µM) it was 91.8% (active).

On to `CCOC(=O)c1c[nH]c2c(ccc3cccnc32)c1=O`, for which the growth inhibition in experiment [1] (setting [7]) was 10% (inactive) and 5% (inactive); in experiment [1] (setting [8]), 64% (inactive) and 66% (inactive); in experiment [1] (at 50.0 µM), 38% (inactive) and 38.8% (inactive); in experiment [2] (setting [7]) it was 7% (inactive) and -15% (inactive); in experiment [2] (setting [8]), 64% (inactive) and 43% (inactive); in experiment [2] (at 50.0 µM), 13.9% (inactive) and 12.2% (inactive). Besides, the growth inhibition was 8% (inactive) and -1% (inactive) in experiment [3] (setting [7]); 85% (active) and 56% (inactive) in experiment [3] (setting [8]); 10.8% (inactive) and 52.7% (inactive) in experiment [3] (at 50.0 µM); 3% (inactive) and -3% (inactive) in experiment [4] (setting [7]); 43% (inactive) and 41% (inactive) in experiment [4] (setting [8]); 26.9% (inactive) and 24.3% (inactive) in experiment [4] (at 50.0 µM). The growth inhibition in experiment [5] (setting [7]) was -3% (inactive) and 4% (inactive); in experiment [5] (setting [8]), 48% (inactive) and 43% (inactive); in experiment [5] (at 50.0 µM), 18.4% (inactive) and 6.8% (inactive); in experiment [6] (setting [7]) it was 2% (inactive) and -1% (inactive); in experiment [6] (setting [8]) it was 84% (active) and 79% (active); in experiment [6] (at 50.0 µM), 37.7% (inactive) and 79.8% (active).

As for `C[Si]1(C)CN(CCN)C[Si](C)(C)O1`, the growth inhibition in experiment [1] (setting [7]) was 3% (inactive); in experiment [1] (setting [8]), 2% (inactive); in experiment [1] (at 50.0 µM), -3.85% (inactive) and 55.5% (inactive); in experiment [2] (setting [7]), 1% (inactive); in experiment [2] (setting [8]) it was 9% (inactive); in experiment [2] (at 50.0 µM) it was 4.25% (inactive) and 49.5% (inactive). In addition, the growth inhibition in experiment [3] (setting [7]) was 2% (inactive); in experiment [3] (setting [8]) it was 0% (inactive); in experiment [3] (at 50.0 µM), -15.4% (inactive) and 76.5% (active); in experiment [4] (setting [7]), 2% (inactive); in experiment [4] (setting [8]), -3% (inactive); in experiment [4] (at 50.0 µM) it was -20.3% (inactive) and 45% (inactive). For the same molecule, the growth inhibition is -2% (inactive) in experiment [5] (setting [7]); -4% (inactive) in experiment [5] (setting [8]); -3.65% (inactive) and 68.4% (inactive) in experiment [5] (at 50.0 µM); 0% (inactive) in experiment [6] (setting [7]); -2% (inactive) in experiment [6] (setting [8]); -1.3% (inactive) and 62.6% (inactive) in experiment [6] (at 50.0 µM).

As for `C=CC(=O)O`, the growth inhibition in experiment [1] (setting [7]) is -2% (inactive); in experiment [1] (setting [8]), -1% (inactive); in experiment [1] (at 50.0 µM) it was 9.85% (inactive) and 32.4% (inactive); in experiment [2] (setting [7]) it was -1% (inactive); in experiment [2] (setting [8]) it was 0% (inactive); in experiment [2] (at 50.0 µM), 21.9% (inactive) and -20.6% (inactive). Moreover, the growth inhibition in experiment [3] (setting [7]) was -1% (inactive); in experiment [3] (setting [8]) it was 2% (inactive); in experiment [3] (at 50.0 µM), -3.35% (inactive) and 18.4% (inactive); in experiment [4] (setting [7]) it was 0% (inactive); in experiment [4] (setting [8]) it was 1% (inactive); in experiment [4] (at 50.0 µM) it was 20.8% (inactive) and 9.55% (inactive). Moreover, the growth inhibition in experiment [5] (setting [7]) was 1% (inactive); in experiment [5] (setting [8]), 3% (inactive); in experiment [5] (at 50.0 µM) it was 47% (inactive) and 30.1% (inactive); in experiment [6] (setting [7]), 1% (inactive); in experiment [6] (setting [8]), -1% (inactive); in experiment [6] (at 50.0 µM) it was 47.5% (inactive) and 39% (inactive).
